Screens from PubChem BioAssay.
Marburg entry inh: blocks Marburg virus binding to or entry into cells; Potency, µM (titrated, usually from 37.8 µM), without a hit: at the top dose activity change, negative = inhibition, most hits filed as inhibitors; Marburg virus pseudotyped entry inhibition, cell reporter; hit rate 1.8% among 300,000; AID 540276; calls by dose curve; tested in HEK293 cells; also: potency is read from the fitted curve at half-maximal effect; % is scaled to controls: 0 for no effect and ±100 for the full control effect
CHX counter: counter-screen for Shiga toxin inhibitors: cycloheximide protein synthesis inhibition; cell reporter, cycloheximide protein synthesis inhibition counterscreen; max response, %; hit rate 12% among 300,000; AID 2314; in the data active = max response mostly above about 13%, no sharp cut-off; inactive = mostly below about 14%; also: read at 38.3 µM for the half of the compounds with a filed dose; 0% is about no effect
HCV inh: blocks hepatitis C virus; Huh7.5.1 HCVcc-Cre infection, luciferase reporter, 44 h; Potency, µM (doses to about 41.8 µM), inactives show at the top dose activity change, negative = inhibition, usual class: inhibitors; hit rate 3.4% among 340,000; active = well fitted inhibition curve with a large enough effect; inconclusive = small, poorly fitted or top-dose-only effect, or another doubt; inactive = no such curve, though single readings can be large or run the other way; also: potency is read from the fitted curve at half-maximal effect; % is scaled to controls: 0 for no effect and ±100 for the full control effect
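Luciferase read-out (15 sec integration) after a 15 min room-temperature substrate step quantifies HCVcc-Cre infection. Cells, 1,000 per well, had compound added 4 h post-plating, then virus at ~0.5 moi, and were cultured 44 h.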
LASV entry inh: inhibitors of Lassa virus binding or cell entry | hit rate 1.2% among 300,000 | Potency, µM (highest dose often 37.9 µM), for inactives: at the highest dose activity change, negative = inhibition, most hits filed as inhibitors | AID 540256 | Lassa virus pseudotype entry inhibition, cell reporter; calls by dose curve; tested in HEK293 cells; also: potency is read from the fitted curve at half-maximal effect; % is scaled to controls: 0 for no effect and ±100 for the full control effect; nearly all actives have a fitted effect of over 50% in size
FMDV inh: foot and mouth disease virus antiviral activity. FMDV antiviral cell-based qHTS. Potency, µM (doses to about 57.9 µM), without a hit: at the top dose activity change, negative = inhibition, actives largely listed as inhibitors. hit rate 1.2% among 410,000; calls by dose curve; tested in HEK293T cells; also: read-out not given here; potency is read from the fitted curve at half-maximal effect; % is scaled to controls: 0 for no effect and ±100 for the full control effect; nearly all actives have a fitted effect of over 45% in size
Shiga toxin inh: inhibitors of Shiga toxin in Vero cells; Vero cells, Shiga toxin protein synthesis inhibition reporter; inhibition, % at 38.7 µM; hit rate 9.2% among 290,000; in the data active = inhibition mostly above about 28%, no sharp cut-off; inactive = mostly below about 43%; also: 0% is about no effect
An asterisk follows results filed as active; ? = inconclusive; . = no result given; [ ] = remark or other dose. This is a sample that favours compounds with a hit; in the whole collection about 13% have one here.

SMILES	Marburg entry inh	CHX counter	HCV inh	LASV entry inh	FMDV inh	Shiga toxin inh
O=C(NCCCc1ccccc1)c1cnc2n(c1=O)CCS2	?	38*	8%	?	2%	63*
CCN1CCN(c2ccc(S(=O)(=O)N3CCCCC3)cc2NC(=O)/C=C/c2ccc(Cl)cc2)CC1	?	.	32µM*	18µM*	-19%	.
CC(=O)Nc1cccc(/C(C)=N/NC(=O)c2ccc(NS(=O)(=O)c3cccs3)cc2)c1	16%[46.1 µM]	-2	-3%	18%	-13%	14
Cc1cc(C(=O)OCC(=O)NCc2ccccc2)c(C)o1	5%[46.1 µM]	1	2%	?	8%	-3
CC(C)=NNc1nc2sc3c(c2c(=O)[nH]1)CC(C)(C)OC3	-4%	10	-22%	7.1µM*	22%	-13
CNC(=O)C1CCC(Cn2c(=O)c3sccc3n(CC(=O)NCc3ccc(OC)cc3)c2=O)CC1 (stereo not drawn)	.	.	.	16%[46.1 µM]	-3%	.
CC(c1ccon1)N(C)C(=O)CCc1nnc(Cc2ccc(-c3ccccc3)cc2)o1 (stereo not drawn)	.	16*	?	.	2%	40
Cc1ccc(C(CC(=O)NCC2(c3ccccc3)CCCC2)c2ccccc2)c(O)c1 (stereo not drawn)	?	.	.	?	7.9µM*	.
CCOc1ccc(NC(=O)C2CCCN(S(=O)(=O)c3c(C)noc3/C=C/N(C)C)C2)cc1 (stereo not drawn)	?	.	.	0%[46.1 µM]	-17%	.
CCOc1ccccc1N1CCN(C(=O)c2ccc(S(=O)(=O)Nc3ccccc3)cc2)CC1	.	.	10µM*	.	-28%	.
O=C(/C=C/c1ccc(Cl)cc1Cl)c1ccc[nH]1	.	34*	1%	.	58%	75*
CCOC(=O)c1ccc(NC(=O)CC2C(=O)N(c3ccc(F)cc3)C(=O)N2CCC(C)C)cc1 (stereo not drawn)	26µM*	13	3%	?	?	21
C/C(=N\NC(=O)CCCNc1cccc(C)c1)c1ccncc1	.	-3	17%	.	-8%	-5
O=C(Nc1ccc(N2CCCCC2)cc1)c1cncc(Br)c1	?	28	?	-18%	40%	141*
COc1ccc(CNC(=O)c2cccc3c(-c4cnn(C)c4)coc23)cc1OC	.	.	.	.	16µM*	.
COc1cccc(NC(=O)Nc2ccncc2)c1	-16%	17*	-8%	14%	0%	23
Cc1ccc(S(=O)(=O)c2cc3c(=O)n4ccccc4nc3n(C3CCCCC3)c2=N)cc1	-1%	6	13µM*	30%	?	-19
COC(=O)c1c(NC(=O)CSc2nccn2C)sc(C)c1C	-11%	.	?	22%	-5%	.
CCCC(c1nnnn1Cc1ccco1)N1CCN(c2cc(Cl)ccc2C)CC1 (stereo not drawn)	?	12	-2%	?	?	29
O=C1CC(/C=C/c2ccc(Cl)cc2)=Nc2ccccc2N1	.	39*	?	.	5%	97*
CC1(C)Cc2nc3sc(C(=O)O)c(N)c3cc2CS1	.	8	.	.	.	54
Cc1ccc(C2=NN(C(=O)CCl)C(c3cccs3)C2)o1 (stereo not drawn)	?	23*	?	?	14µM*	6
CCOC(=O)C1=C(c2cccc(Oc3ccccc3)c2)NC(=S)NC1C (stereo not drawn)	?	11	8.9µM*	?	-22%	12
COc1ccc2nc(N3C(=O)/C(=C/c4ccc(Cl)cc4)NC3=S)sc2c1	4%	-2	-8%	?	-4%	2
Cc1ccc(N2C(=O)/C(=C\c3ccc(C(C)C)cc3)N=C2SC2CCOC2=O)cc1 (stereo not drawn)	6.3µM*	-5	?	5µM*	-1%	-4
SMILES	Marburg entry inh	CHX counter	HCV inh	LASV entry inh	FMDV inh	Shiga toxin inh
CCN(CC)CCNC(=O)c1ccc(NC(=O)c2cccc(S(=O)(=O)N3CCCCCC3)c2)cc1	?	.	?	?	6%	.
CCOC(=O)c1ccc2c(c1)nc(COc1ccccc1C#N)n2CC	.	-4	-1%	.	.	-42
CCCc1nc([N+](=O)[O-])c(S(=O)(=O)c2ccccc2)n1CC(C)C	12µM*	-3	?	?	?	-5
COc1cc(NC(=O)[C@H](C)NC(=O)N2CCn3c2nc2ccccc23)cc(OC)c1	.	-2	-2%	.	-11%	-3
Cc1ccc(C(=O)Nc2cccc(NC(=O)c3cccs3)c2)c(C)c1	.	4	-30%	.	10%	21
COc1ccc(N2CCN(c3nc4ccccc4nc3NS(=O)(=O)c3ccccc3)CC2)cc1	-14%[46.1 µM]	-4	-1%	?	0%	-20
CC1=CC(C/C(C)=C/COc2ccc3ccc(=O)oc3c2)OC1=O (stereo not drawn)	.	16*	-28%	.	-22%	24*
O=C(N/N=C\c1ccc([N+](=O)[O-])o1)C1COc2ccccc2O1 (stereo not drawn)	?	22*	?	?	-6%	67*
O=C(Nc1ccc(S(=O)(=O)N2CCCC2)cc1)c1ccc(Cl)nc1	-2%[46.1 µM]	.	?	?	0%	.
Cc1nn(-c2ccccc2C(=O)O)c(=O)c2ccccc12	?	-2	17%	19%	-14%	-5
CN(CC(=O)O)c1ccc(C(F)(F)F)cc1[N+](=O)[O-]	3%[46.1 µM]	11	-1%	-1%	-12%	-8
Cc1cc2n(n1)CCCN2C(=O)Nc1ccccc1C(F)(F)F	.	.	.	29%[46.1 µM]	-7%	.
CNC[C@H](CC1CCCCC1)NC[C@H](Cc1ccccc1)NCCC12CC3CC(CC(C3)C1)C2	.	-8	1%[8.37 µM]	.	32µM*	-18
COc1ccc(-n2ncc3c(NCCCOC(C)C)ncnc32)cc1	.	.	.	23%[46.1 µM]	-6%	.
c1ccc(-c2cnnc3ccccc23)cc1	.	.	11µM*	.	-26%	.
c1ccc(NCC2OCc3ccccc3CO2)cc1	1%	43*	9%	?	30%	98*
CCc1ccc(CNC(=O)C2CCN(c3nc4ccccc4nc3C(F)(F)F)CC2)cc1	.	.	.	11%[46.1 µM]	-2%	.
Cc1nc2c(-c3ccccc3)c(C)nn2c(N)c1-c1ccccc1	?	49*	?	?	11%	29*
Oc1ccc(/C=N/Nc2nc(N3CCCCCC3)nc(N3CCCCCC3)n2)c(O)c1	?	6	?	?	?	4
O=C(OCn1ncc(Br)c(Br)c1=O)c1c(F)cccc1F	5%	17*	2.8µM*	.	.	3
CN(C)CCN(C(=O)C1CCCCC1)c1nc2cc3c(cc2s1)OCCO3	.	.	.	.	39%	.
CCOc1ccc(-c2nc(CSCC(=O)N3CCN(c4cccc(OC)c4)CC3)c(C)o2)cc1	2%	16*	13µM*	.	20µM*	75*
Cc1ccc(-c2nc(CSCC(=O)N3CCN(c4ccccn4)CC3)c(C)o2)cc1	.	18	?	.	?	-5
